Activity calls are given as the source filed them.
Experiments:
[1] = compound effects on lung adenocarcinoma cell viability – A549, calcein-AM fluorescence, 48 h, basal, profiling panel (AID 1162); conditions: higher = more signal
[2] = compound effects on differentiated 3T3-L1 adipocyte viability – cell-based, 3T3-L1 adipocytes, calcein-AM fluorescence, 48 h, basal, profiling panel (AID 1163); conditions: 3T3-L1 adipocytes viability, higher = more signal
[3] = compound effects on hepatocellular carcinoma cell viability – HepG2, calcein-AM fluorescence, 48 h, basal, profiling panel (AID 1164); conditions: higher = more signal
[4] = compound effects on multiple myeloma cell viability – MM1S, calcein-AM fluorescence, 48 h, basal, profiling panel (AID 1165); conditions: higher = more signal
[5] = calcein-AM signal in unstimulated myeloma cells – cell-based, calcein-AM fluorescence, 48 h, PK04 Diversity Set, profiling panel (AID 1166); conditions: RPMI8226 myeloma viability, higher = more signal;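 also: cells grown under basal conditions without added stimulus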
[6] = JC-1 mitochondrial signal, unstimulated HepG2 cells – cell-based, JC-1 fluorescence, 24 h, 100 nL compound, profiling panel (AID 1167); conditions: HepG2 mitochondrial potential, higher = more signal
[7] = JC-1 mitochondrial signal, unstimulated adipocytes – cell-based, JC-1 fluorescence, 3T3-L1 adipocytes, 24 h, 100 nL compound, profiling panel (AID 1168); conditions: JC-1 mitochondrial fluorescence, higher = more signal, called active from +8 up or from −8 down
[8] = JC-1 mitochondrial signal, unstimulated myeloma cells – cell-based, JC-1 fluorescence, RPMI8226, 24 h, 100 nL compound, profiling panel (AID 1169); conditions: JC-1 mitochondrial potential fluorescence, higher = more signal
[9] = JC-1 mitochondrial signal, unstimulated MM1S myeloma – cell-based, JC-1 fluorescence, 24 h, 100 nL compound, profiling panel (AID 1170); conditions: MM1S mitochondrial potential, higher = more signal
[10] = resazurin metabolic signal in A549 cells – cell-based, resazurin fluorescence, 24 h, PK04 Diversity Set, profiling panel (AID 1171); conditions: A549 viability, higher = more signal, called active from +8 up or from −8 down
Also: test concentration not given here.

For CCCCN1CC=CC23O[C@@H]4/C=C\CCC(C)OC(=O)C4[C@H]2C(=O)N(CCO)[C@@H]3C1=O (stereo not given in full), the z-score [1] was -0.266, the z-score [2] was 0.555 and the z-score [3] was -0.406. The z-score [4] was -0.0157, the z-score [5] was -1.19 and the z-score [6] was 0.0609. The z-score [7] was -0.0386 (inactive), the z-score [8] was 0.881 and the z-score [9] was 0.213. For the same molecule, the z-score [10] was 0.265 (inactive).

O=C(c1ccccc1)N1Cc2ccccc2C[C@@]2(N=C(c3ccc(OCCCO)cc3)O[C@H]2c2ccccc2)C1=O showed a z-score [1] of -1.12, a z-score [2] of 0.862 and a z-score [3] of -1.18. The z-score [4] was -3.31, the z-score [5] was -4.05 and the z-score [6] was -1.68. The z-score [7] was 0.471 (inactive), the z-score [8] was -1.25 and the z-score [9] was -2.14. The z-score [10] was -2.63 (inactive).

In the case of COCCOC(=O)N1C(=O)[C@@]2(c3cc(C#CCNC(N)=O)ccc31)[C@H](c1ccccc1OCCO)N1[C@H](c3ccccc3)[C@H](c3ccccc3)OC(=O)[C@H]1[C@@H]2C(=O)N1CCCCCCC1, the z-score [1] is reported as -0.396, the z-score [2] is reported as -0.0319 and the z-score [3] is reported as 0.371. For the same molecule, the z-score [4] was -1.22, the z-score [5] was 0.56 and the z-score [6] was -1.51. The z-score [7] was -1.3 (inactive), the z-score [8] was -0.441 and the z-score [9] was -0.911. For the same molecule, the z-score [10] was 0.519 (inactive).

C=C(CC1([C@@H](NP(=O)(c2ccccc2)c2ccccc2)[C@H]2C[C@@H]2CCCC)CC1)c1cccc(OC)c1 gave a z-score [1] of -1.61, a z-score [2] of -0.803 and a z-score [3] of -0.96. The z-score [4] was -3.47, the z-score [5] was -4.72 and the z-score [6] was -1.28. For the same molecule, the z-score [7] was -0.532 (inactive), the z-score [8] was -0.799 and the z-score [9] was -0.366. The z-score [10] was 6.21 (inactive).

C=CCOC(=O)[C@H]1[C@@H]2C(=O)O[C@@H](c3ccccc3)[C@@H](c3ccccc3)N2[C@@H](c2ccc(OCCOC(=O)[C@@H]3C[C@@H]4C(=O)N[C@@H](Cc5ccccc5)C(=O)N4[C@@H]3c3ccc(O)cc3)cc2)[C@]12C(=O)Nc1ccc(I)cc12 showed a z-score [1] of -1.29, a z-score [2] of -0.28 and a z-score [3] of 0.561. The z-score [4] was -0.325, the z-score [5] was -0.561 and the z-score [6] was -2.14. For the same molecule, the z-score [7] was 0.687 (inactive), the z-score [8] was -0.398 and the z-score [9] was -1.03. The z-score [10] was -0.454 (inactive).

In the case of CO[C@H]1O[C@H](CO)[C@@H](OC(=O)Nc2ccccc2)[C@@H]2OC(=O)[C@@H](Cc3ccccc3)C/C=C/C[C@H](Cc3ccccc3)C(=O)O[C@@H]12, the z-score [1] is reported as -0.255, the z-score [2] is reported as -0.0852 and the z-score [3] is reported as 0.297. The z-score [4] was 0.36, the z-score [5] was 0.335 and the z-score [6] was -0.502. For the same molecule, the z-score [7] was 2.28 (inactive), the z-score [8] was -0.532 and the z-score [9] was -1.65. For the same molecule, the z-score [10] was -0.869 (inactive).

COc1ccc(C(=O)Nc2ccc(CN3C(=O)[C@@]4(O[C@@H](CC(=O)N(CCO)Cc5ccccc5)[C@H]([Si](C)(C)c5ccc(OC)cc5)[C@H]4C)c4ccccc43)cc2)cc1 showed a z-score [1] of -0.86, a z-score [2] of 1.4 and a z-score [3] of -1.04. The z-score [4] was -0.507, the z-score [5] was -1.47 and the z-score [6] was 0.656. The z-score [7] was 0.816 (inactive), the z-score [8] was -0.931 and the z-score [9] was -0.493. For the same molecule, the z-score [10] was -0.861 (inactive).

Work on COc1ccc([Si](C)(C)[C@H]2[C@H](CC(=O)N(CCO)Cc3ccccc3)O[C@@]3(C(=O)N(Cc4ccc(N5C(=O)c6cccc7cccc5c67)cc4)c4ccccc43)[C@@H]2C)cc1 yielded a z-score [1] of -1.12, a z-score [2] of 1.59 and a z-score [3] of -0.899. For the same molecule, the z-score [4] was -0.998, the z-score [5] was -3.8 and the z-score [6] was 0.488. For the same molecule, the z-score [7] was -0.381 (inactive), the z-score [8] was -1.05 and the z-score [9] was -0.091. For the same molecule, the z-score [10] was -2.22 (inactive).

With COC(=O)[C@@]1(Cc2ccc(F)cc2)[C@H]2c3cc(C(=O)N4CCCC4)n(C[C@H](O)CO)c3C[C@H]2CN1C(=O)c1ccccc1 the z-score [1] was -1.21, the z-score [2] was 0.24 and the z-score [3] was -0.674. For the same molecule, the z-score [4] was -0.26, the z-score [5] was -1.07 and the z-score [6] was -0.438. The z-score [7] was -1.11 (inactive), the z-score [8] was -0.663 and the z-score [9] was -0.371. The z-score [10] was 0.467 (inactive).

With COCCOC(=O)N1C(=O)[C@@]2(c3cc(C#CC4=CCCCC4)ccc31)[C@H](C(=O)N1CCCCCCC1)[C@H]1C(=O)O[C@H](c3ccccc3)[C@H](c3ccccc3)N1[C@@H]2c1ccccc1OCCO the z-score [1] was -0.314, the z-score [2] was 0.922 and the z-score [3] was -0.107. For the same molecule, the z-score [4] was -0.99, the z-score [5] was -0.813 and the z-score [6] was 0.0436. The z-score [7] was 0.992 (inactive), the z-score [8] was -0.966 and the z-score [9] was -0.982. The z-score [10] was 0.356 (inactive).

With O=C1O[C@H](c2ccccc2)[C@H](c2ccccc2)N2[C@H]1[C@@H](C(=O)N1CCN(c3ncccn3)CC1)[C@]1(C(=O)Nc3ccc(C#CC4(O)CCCCCC4)cc31)[C@H]2c1ccc(O)cc1 the z-score [1] was 1.84, the z-score [2] was 0.783 and the z-score [3] was 1.58. For the same molecule, the z-score [4] was 0.0827, the z-score [5] was -0.153 and the z-score [6] was -0.553. For the same molecule, the z-score [7] was -0.166 (inactive), the z-score [8] was -0.259 and the z-score [9] was 0.18. For the same molecule, the z-score [10] was 1.17 (inactive).

COCCOC(=O)N1C(=O)[C@@]2(c3cc(C#CCC(C(=O)OC)C(=O)OC)ccc31)[C@H](c1ccc(O)cc1)N1[C@H](c3ccccc3)[C@H](c3ccccc3)OC(=O)[C@H]1[C@@H]2C(=O)N1CCc2cc(OC)c(OC)cc2C1 showed a z-score [1] of 0.393, a z-score [2] of 0.632 and a z-score [3] of 0.806. For the same molecule, the z-score [4] was -0.243, the z-score [5] was -3.34 and the z-score [6] was 0.763. The z-score [7] was -0.291 (inactive), the z-score [8] was -1.15 and the z-score [9] was 0.22. The z-score [10] was 0.742 (inactive).

Molecule COC(=O)C(CC#Cc1ccc2c(c1)[C@]1(C(=O)N2)[C@H](c2ccc(OCCO)cc2)N2[C@H](c3ccccc3)[C@H](c3ccccc3)OC(=O)[C@H]2[C@@H]1C(N)=O)C(=O)OC has a z-score [1] of -0.729, a z-score [2] of 0.251 and a z-score [3] of -0.188. It also gave a z-score [4] of -2.2, a z-score [5] of -1.68 and a z-score [6] of -0.68. The z-score [7] was 0.81 (inactive), the z-score [8] was -1.12 and the z-score [9] was -0.927. For the same molecule, the z-score [10] was -0.0032 (inactive).

Work on CS(=O)(=O)CCOC(=O)C1=CC(CCCO)=CC(C2CC2)N(Cc2sc3ccccc3c2Cl)C=C1C(=O)OCCS(C)(=O)=O (stereo not given) yielded a z-score [1] of -0.768, a z-score [2] of 0.968 and a z-score [3] of -0.344. For the same molecule, the z-score [4] was -3.24, the z-score [5] was -3.05 and the z-score [6] was 1.67. For the same molecule, the z-score [7] was 0.182 (inactive), the z-score [8] was -0.843 and the z-score [9] was -1.27. For the same molecule, the z-score [10] was 0.459 (inactive).

With CC(C)C[C@H]1NC(=O)CNC(=O)[C@@]23C(=O)N[C@@H](Cc4ccccc4)C2[C@H](C)[C@@]2(C)O[C@H]2C3/C=C/C/C=C\CNC1=O (stereo not given in full) the z-score [1] was -0.518, the z-score [2] was 0.535 and the z-score [3] was -0.899. It also gave a z-score [4] of -0.101, a z-score [5] of -0.0815 and a z-score [6] of -0.561. For the same molecule, the z-score [7] was 0.451 (inactive), the z-score [8] was -0.469 and the z-score [9] was -0.112. For the same molecule, the z-score [10] was 0.478 (inactive).

Source: PubChem BioAssay
